Screens from PubChem.
Tau fluor cs: Counterscreen qHTS for Inhibitors of Tau Fibril Formation, Fluorescence Polarization. tau K18 P301L Alexa594 fluorescence, heparin fibrillization. 0.93% of 280,000 active. Potency, µM (doses to about 57.7 µM), inactives show at the top dose activity change, negative = decrease. AID 1463, 2008; also: potency is read from the fitted curve at half-maximal effect; nearly all actives have a fitted effect of over 55% in size
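Human tau K18 P301L (15 uM unlabeled, 0.24 uM Alexa 594-labeled) in 100 mM sodium acetate pH 7 with 20 uM heparin, 6 hr at 37 C. ThT 30 uM added, 1 hr ambient; Alexa 594 FP and total fluorescence read at 555/632 nm.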
Tau FP inhib: qHTS for Inhibitors of Tau Fibril Formation, Fluorescence Polarization | Microtubule-associated protein tau (Homo sapiens), P10636 | K18 P301L tau heparin fibrillization, Alexa594 FP, 6 h | Potency, µM (highest dose often 57.7 µM), for inactives: top-dose activity, negative = inhibition, hits mostly inhibitors | 0.39% of 280,000 active | AID 1468, 2008; also: potency is read from the fitted curve at half-maximal effect; nearly all actives have a fitted effect of over 55% in size
Target sequence (P10636 561-689 P618L limits assumed): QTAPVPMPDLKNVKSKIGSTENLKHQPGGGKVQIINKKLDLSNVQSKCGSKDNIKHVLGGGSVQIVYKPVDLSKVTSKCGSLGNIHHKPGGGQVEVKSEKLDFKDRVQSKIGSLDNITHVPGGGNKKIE
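FP of Alexa 594-tau after heparin (20 uM) induction. Substrate: human K18 P301L, 15 uM unlabeled, 0.24 uM labeled. Buffer 100 mM sodium acetate pH 7. 6 hr, 37 C.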
Coupling enz: qHTS Assay for Inhibitors of Fructose-1,6-bisphosphate Aldolase from Giardia Lamblia: Coupling assay counterscreen. coupling enzyme system counterscreen, AmpLite Red fluorescence. activity change, negative = inhibition, % at 58.2 µM, hits read low. 0.67% of 290,000 active; in the data active = activity change below about -30%
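First, compound is pin-transferred into glyceraldehyde-3-phosphate coupling-enzyme reagent at 57.5 uM final and held 10 min at RT. Next, substrate, coupling system and AmpLite Red are added. After 20 min RT, fluorescence (525/598 nm) is read.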
Sfp PPTase inh: qHTS Assay for Inhibitors of Bacillus subtilis Sfp phosphopantetheinyl transferase (PPTase). Biochemical Sfp PPTase activity, qHTS. Potency, µM, inactives show largest response in the series, negative = inhibition, most hits filed as inhibitors. 3.5% of 310,000 active;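 also: the enzyme is Sfp with the accession as filed and its product quenches rhodamine fluorescence; potency is read from the fitted curve at half-maximal effect; 0% = enzyme reaction without inhibitor and -100% = no enzyme wells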
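Reaction rates are the 30-min fluorescence difference (ex 525, em 598 nm) in wells containing 15 nM Sfp, 5 uM rhodamine-CoA and 12.5 uM BHQ-2-YbbR at pH 7.6 with 10 mM MgCl2.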
Tau fibril ThT: qHTS for Inhibitors of Tau Fibril Formation, Thioflavin T Binding; recombinant tau K18 P301L (four-repeat tau fragment), heparin-induced fibrillization, ThT fluorescence; 2.1% of 270,000 active; Potency, µM (highest dose often 57.4 µM), for inactives: at the top dose activity, negative = inhibition, most hits filed as inhibitors; Microtubule-associated protein tau (Homo sapiens), P10636; also: potency is read from the fitted curve at half-maximal effect; nearly all actives have a fitted effect of over 55% in size
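K18 P301L tau (15 uM + 0.24 uM Alexa 594-tagged), heparin 20 uM, NaOAc pH 7, 6 h 37 C; ThT 30 uM, 1 h RT, ex 450/em 510 nm.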
* marks the source's active call; other numbers are inactive results; ? = inconclusive; · = not tested or not shown; [ ] = dose if it differs, or a comment. The list is not random: actives were taken first. Their share in the collection is about 5.2%. Unless noted, calls follow the shape of the dose curve; as a rule, active = well fitted curve in the direction sought with a large enough effect; inconclusive = small, poorly fitted or top-dose-only effect, or another doubt; inactive = no such curve, though single readings can be large; an effect the other way counts as inactive or inconclusive. Unless noted, % is scaled to controls: 0 for no effect and ±100 for the full control effect.

SMILES	Tau fluor cs	Tau FP inhib	Coupling enz	Sfp PPTase inh	Tau fibril ThT
CCOc1ccc(NC(=O)Cn2cc(C(=O)c3ccc(CC)cc3)c(=O)c3cc(C)ccc32)cc1	-16%	-5%	·	·	-2%
S=c1nc(COc2ccccc2)[nH]c2ccccc12	·	·	-8	32µM*	·
O=C(N/N=C/C(Cl)=C/c1ccc([N+](=O)[O-])cc1)C(=O)Nc1ccc(C(=O)O)cc1	-28%	0%	1	?	3.5µM*
Nc1ccc(O)cc1C(=O)OCC(=O)C12CC3CC(CC(C3)C1)C2	?	14%	-47*	-1%	-13%
COc1ccccc1NC(=O)CN(Cc1ccco1)C(=O)c1ccc(-n2nc(C)cc2C)cc1	-5%	-10%	-2	-2%	-8%
COc1cc(/C=C(\C#N)c2nc3ccccc3o2)ccc1O	?	?	11	-28%	7.9µM*
O=C(CCC1N=C2c3ccccc3N=C(SCc3ccccc3F)N2C1=O)NC1CCCCC1 (stereo not drawn)	-10%	2%	·	·	-7%
CC(C)c1ccc(CN(Cc2ccco2)c2cnc(S(C)(=O)=O)nc2C(=O)Nc2ccc(F)cc2)cc1	-4%	-4%	·	·	6%
Cc1nn(-c2cccc(Cl)c2)c2nc(-c3ccco3)cc(C(=O)O)c12	-18%	4%	16	28µM*	?
Cc1c(C(=O)Nc2ccc(F)c(C(F)(F)F)c2)sc2nc(-c3ccccc3)cn12	-27%	?	·	·	-10%
CCN(CC)S(=O)(=O)c1cccc(-c2n[nH]c(=S)n2/N=C/c2ccc(OC)cc2)c1	?	3%	0	79µM*	-11%
Cc1cc(C)c2cc(CN(Cc3ccco3)C(=S)NCC3CCCO3)c(=O)[nH]c2c1 (stereo not drawn)	-14%	-9%	-11	20µM*	?
CCN1CCOC(=O)C1CC(=O)Nc1cc(Cl)ccc1OC (stereo not drawn)	-13%	-11%	·	·	?
CC1S/C(=N/N=C/c2ccco2)N(Cc2ccccc2)C1=O (stereo not drawn)	-10%	-9%	1	32µM*	-2%
O=C(CSc1ncc(-c2ccccc2)[nH]1)Nc1ccc(Cl)cc1	14µM*[quencher]	-12%	·	·	-9%
CN(C)c1nc(-c2ccccn2)nnc1-c1ccccc1	-2%	-5%	-1	79µM*	-1%
COc1ccccc1/C=N/NC(=O)c1cc2c(OC)c(OC)ccc2[nH]1	·	·	0	-20%	·
COc1cc(SC)ccc1C(=O)N1CCn2c3c(c4cc(C)ccc42)CCCC31 (stereo not drawn)	?	13%	·	·	?
O=C(O)c1ccc(/C=N/N2CCN(C3c4ccccc4-c4ccccc43)CC2)cc1	-6%	0%	0	?	·
COc1cccc(-n2sc3c(c2=S)-c2cc(OC)ccc2NC3(C)C)c1	13µM*[quencher]	12%	0	26%	-19%
CCOC(=O)c1c(C)nc(C)c(C(=O)OCC)c1-c1cccnc1	-18%	2%	4	12%	-14%
Cc1cc(/C=C2\SC(=S)NC2=O)c(C)n1-c1cccc(O)c1	?	14%	0	?	16µM*
Cc1ccc(C(=O)N2c3nc(-c4ccco4)nn3C3(CCCCC3)[C@@H]3CCCC[C@@H]32)cc1	-1%	-2%	·	·	-1%
CN1N=C(C(C)(C)C)CC1=O	-5%	-2%	-32*	8%	-13%
Cc1cccnc1NC(=S)NCc1ccco1	-3%	0%	3	16µM*	2%
SMILES	Tau fluor cs	Tau FP inhib	Coupling enz	Sfp PPTase inh	Tau fibril ThT
Cc1cccc(-c2nsc(SCC(=O)Nc3ccc4c(c3)OCO4)n2)c1	?	-6%	2	-24%	?
O=C(O)CNC(=O)CC1S/C(=N/N=C2\CSC(=O)N2)NC1=O (stereo not drawn)	-12%	?	-5	4µM*	?
CC1(C)O[C@H]2[C@@H](O1)[C@@H](C(=O)Nc1ccc(F)c(F)c1)O[C@@H]1OC(C)(C)O[C@@H]12	-3%	-8%	·	·	5%
CCC1CN(C(=O)C2CCN(S(=O)(=O)c3c(C)noc3/C=C/c3ccccc3F)CC2)c2cc(Cl)ccc2O1 (stereo not drawn)	-2%	?	·	·	11%
Cc1cc(N2CCOCC2)nc2ccc(NC(=O)CCC(=O)N3CCC(C)CC3)cc12	-13%	-7%	-33*	13%	-8%
CNC(=S)NNc1nc(N2CCOCC2)nc(N2CCOCC2)n1	0%	-7%	1	2.2µM*	-7%
COc1ccc(-c2nc(SCC(=O)Nc3ccc4c(c3)OCCO4)c(-c3ccccc3)[nH]2)cc1	8.9µM*[quencher]	?	·	·	?
CCOc1ccc(Nc2oc(/C=C/c3cc(OC)c(OC)c(OC)c3)nc2C#N)cc1	?	10%	·	·	?
CCN1CCc2nc3sc(C(=O)Nc4cccc(Cl)c4C)c(N)c3cc2C1	?	4%	·	·	10µM*
Cc1ccc(NC(=O)CNC(=O)N2CC(=O)Nc3ccccc32)cc1F	·	·	-1	17%	·
CCCCn1c(-c2csc(CC)c2)n[nH]c1=S	2%	5%	12	20µM*	6%
Cc1ccc(CNS(=O)(=O)c2cc3c(cc2Cl)NC(=O)CO3)o1	1%	-1%	·	·	11%
Cc1nc(SCC(=O)Nc2nc3ccccc3s2)c(C#N)c(C)c1C	-13%	-18%	0	50µM*	1%
C=Cc1ccc(S(=O)(=O)O)cc1	·	·	1	12%	·
COC(=O)COc1ccc(-c2ccccc2)cc1C=O	-6%	-2%	-5	79µM*	?
O=C1c2ccccc2C(=O)N1CCCc1c[nH]c2ccc(Cl)cc12	11µM*[quencher]	-14%	1	13%	-18%
C/C=C\C=C/C(=O)Nc1cccc(C2=NOC3(C2)C[C@@H](C(N)=O)N(C(=O)C2(C)CC2)C3)c1 (stereo partly drawn)	19%	0%	0	20µM*	-1%
Cc1cccc(NC(=S)NNC(=S)NCc2ccccc2)c1	-20%	1%	1	79µM*	-17%
O=C(OCc1cc(=O)n2nc(-c3cccs3)sc2n1)c1ccccc1	-16%	?	·	·	?
CCOC(=O)c1c(Nc2ccc(OC)cc2)nnc(-c2ccccc2)c1-c1ccccc1	-24%	1%	·	·	?
CCC(=O)Nc1ccc(N2CCOCC2)c(S(=O)(=O)Nc2ccc(OC)cc2)c1	-1%	-2%	-2	5%	1%
O=P(c1ccccc1)(c1ccccc1)N(c1ccccc1)c1ccccc1	16%	5%	3	5%	6%
CCSc1nc2c([nH]c3ccccc32)c(=O)n1-c1ccc(OC)cc1	-6%	-14%	·	·	3%
CC(C)(Oc1ccc(-c2ccco2)cc1)C(=O)O	0%	-4%	1	35µM*	-13%
